Test [1] is described as follows: qHTS Assay for Lipid Storage Modulators (AID 1519; calls by dose curve; on activity change, negative = inhibition: on the % scale 0 is the no-effect control and ±100 the full control effect). Particulars: Drosophila S3 cells, BODIPY lipid droplet/cell ratio, laser cytometry, cells loaded with oleic acid. Put shortly:
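Cells seeded at 5,000 per well were treated with compounds over a concentration series and loaded with oleic acid (400 uM, as added). Lipid droplet fluorescence (488 nm excitation, 500-530 nm channel) was read by laser-scanning cytometry and normalized to 20 uM Triacsin C.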

In test [2] the target is DNA repair nuclease/redox regulator APEX1 (Homo sapiens) (UniProt P27695). The test is described as follows: qHTS Validation Assay for Inhibitors of the Human Apurinic/apyrimidinic Endonuclease 1 (APE1) (AID 1705;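 further: TAMRA fluorescence gain over two minutes as APE1 cuts a quenched THF abasic duplex; on the % scale 0 is the no-effect control and ±100 the full control effect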). The following applies: purified APE1 endonuclease activity, fluorescence, titration; series mostly up to 57.1 µM. Put shortly:
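Substrate: 50 nM final fluorophore/quencher THF-abasic duplex. Enzyme preincubated with compounds 15 min, RT. Progress derived from fluorescence difference, third minus first kinetic read.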
(Quantitative high-throughput screening tests each substance at several concentrations.)

The target of test [3] is Endonuclease 4 (Escherichia coli (strain K12)) (UniProt P0A6C1). In words: Counterscreen for APE1 Inhibitors: qHTS Validation Assay for Inhibitors of Endonuclease IV (AID 1708). Further: on the % scale 0 is the no-effect control and ±100 the full control effect. Particulars: E. coli endonuclease IV, DNA cleavage fluorescence; series mostly up to 57.1 µM. Put shortly:
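The reaction buffer contained 50 mM Tris-HCl pH 7.5, 50 mM NaCl, 2 mM MgCl2, 1 mM DTT and 0.01% Tween-20. Incision of a 50 nM fluorophore/quencher THF substrate by 2 nM enzyme was measured kinetically.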
Background: Counterscreens check selectivity or assay interference.

Test [4] in a line: qHTS for differential inhibitors of proliferation of Plasmodium falciparum line 7G8 (AID 1815).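 Further: parasite growth measured after three days of incubation; plate controls were vehicle wells for no effect and reference inhibitor wells for full effect.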 Particulars: Plasmodium falciparum 7G8 proliferation inhibition; series mostly up to 28.7 µM.
Test [5] can be described thus: qHTS for differential inhibitors of proliferation of Plasmodium falciparum line GB4 (AID 1816).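 Further: parasite growth measured after 72 h incubation; 0% = vehicle DMSO and -100% = reference inhibitor.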 Particulars: Potency: Plasmodium falciparum GB4 proliferation inhibition; series mostly up to 28.7 µM.
Test [6] can be described thus: qHTS for differential inhibitors of proliferation of Plasmodium falciparum line 3D7 (AID 1876).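 Further: parasite growth measured after three days of culture; 0% = vehicle wells and -100% = reference inhibitor wells.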 Particulars: P. falciparum 3D7 proliferation inhibition; series mostly up to 28.7 µM.
Test [7] in a line: qHTS for differential inhibitors of proliferation of Plasmodium falciparum line D10 (AID 1877).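 Further: parasites grown with compound for 72 h before DNA staining; plate controls were vehicle wells for no effect and reference inhibitor wells for full effect.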 The following applies: series mostly up to 28.7 µM.
Test [8] is described as follows: qHTS for differential inhibitors of proliferation of Plasmodium falciparum line Dd2 (AID 1882).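 Further: compound exposure of 72 h on infected erythrocytes; plate controls were DMSO vehicle for no effect and 0.29 µM artemisinin for full effect; nearly all actives have a fitted effect of over 65% in size.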 Particulars: Potency: Plasmodium falciparum Dd2 proliferation inhibition; series mostly up to 28.7 µM. A digest of the protocol:
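RBC culture, 0.3% parasitemia / 2.5% Hct final; cpd added by pin tool in DMSO; 72 h, 37 C, 5% CO2; lysis buffer + SYBR Green I, o/n RT dark; FI 485/535; norm. to artemisinin 0.29 uM and DMSO.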

Test [9] in a line: qHTS for differential inhibitors of proliferation of Plasmodium falciparum line W2 (AID 1883).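 Further: parasites grown with compound for 72 h before lysis and staining; 0% = vehicle wells and -100% = control inhibitor wells.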 The following applies: Potency: Plasmodium falciparum W2 proliferation inhibition; series mostly up to 28.7 µM.
Test [10] can be described thus: qHTS for differential inhibitors of proliferation of Plasmodium falciparum line HB3 (AID 1886).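 Further: parasites grown with compound for 72 h before SYBR Green readout; plate controls were vehicle for no effect and reference inhibitor for full effect.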 The following applies: Potency: Plasmodium falciparum HB3 proliferation inhibition; series mostly up to 28.7 µM.
For test [11], the target named is ATP-dependent DNA helicase Q1 (Homo sapiens) (UniProt P46063). The test is described as follows: qHTS Validation Assay for Inhibitors of RecQ-Like Dna Helicase 1 (RECQ1) (AID 2353).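 Further: plate controls were DMSO vehicle for no effect and enzyme-free control for full effect.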 Particulars: recombinant RECQ1 helicase DNA unwinding assay; series mostly up to 25.6 µM. A digest of the protocol:
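RECQ1T1 50 nM; forked duplex (20 bp + 30-nt ss tails) 200 nM, ATP 2 mM final; pH 8.0, 2 mM MgCl2, 2.5 ug/ml poly(dI-dC); 15 min compound preincubation; discontinuous kinetic read over 2 h at RT.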

Test [12] addresses RecQ-like DNA helicase BLM (Homo sapiens) (UniProt P54132). The test is described as follows: qHTS Validation Assay for Inhibitors of Bloom's syndrome helicase (BLM) (AID 2364).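 Further: plate controls were DMSO vehicle for no effect and enzyme-free control for full effect.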 Particulars: BLM helicase DNA unwinding, fluorescence, in vitro; series mostly up to 57.1 µM. A digest of the protocol: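 Forked 20-bp duplex substrate (200 nM, TAMRA/BHQ-2) plus 2 mM ATP added after 15 min compound preincubation with 50 nM enzyme, pH 8.0, poly(dI-dC) 2.5 ug/ml. Strand separation followed by fluorescence (525/598 nm) over 2 h, normalized to enzyme-free and DMSO controls.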

Test [13] is described as follows: Cytometric Cell-Based qHTS for Inhibitors of the mTORC1 Signaling Pathway in MEF (Tsc2-/-, p53-/-) Cells (AID 2660).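 Further: Tsc2 and p53 null MEFs carrying empty vector with compound for 24 h; percent of cells above a phospho-rpS6 to PI ratio cutoff in each well; plate controls were DMSO for no effect and rapamycin for full effect.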 The following applies: mTORC1 pathway cytometry; series mostly up to 38.3 µM. A digest of the protocol:
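Percent of cells positive for normalized phospho-S6 staining is reported, with the cutoff set from rapamycin (7.5 nM) versus DMSO wells. Tsc2-/-, p53-/- MEFs received compound for 24 hrs.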

Test [14] can be described thus: High Content Imaging Cell-Based qHTS for Inhibitors of the mTORC1 Signaling Pathway in MEF (Tsc2-/-, p53-/-) Cells (AID 2666).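 Further: percent of cells scored positive for phospho-rpS6 Ser235/236 immunostaining by imaging.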 The following applies: at 38.3 µM (top of the series). A digest of the protocol:
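Tsc2-/-, p53-/- MEFs (empty-vector stable) grown in DMEM + 10% FBS were exposed to compounds for 24 hrs at 37 degree Celsius, fixed, and stained with Alexa-488 anti-phospho-rpS6 Ser235/236 plus Hoechst. Imaging gave the percentage of positive cells per well.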

The nature of test [15]: High Content Imaging Cell-Based qHTS for Inhibitors of the mTORC1 Signaling Pathway in MEF Cells (AID 2667).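 Further: Tsc2-/- p53-/- MEFs stably re-expressing wild-type Tsc2 exposed 24 h; plate controls were DMSO wells for no effect and rapamycin control wells for full effect.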 The following applies: series mostly up to 38.3 µM. Put shortly:
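Tsc2-/-, p53-/- MEFs stably re-expressing WT Tsc2, grown in DMEM + 10% FBS, were treated with compounds for 24 hrs at 37 degree Celsius, fixed, and stained with Alexa-488 phospho-rpS6 Ser235/236 antibody plus Hoechst; results given as % positive cells.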

Test [16] can be described thus: Validation screen for small molecules that induce DNA re-replication in MCF 10A normal breast cells (AID 463097). Further: 0% is about no effect; nearly all actives have a fitted effect of over 60% in size. Particulars: MCF 10A cells, DNA re-replication phenotype imaging; series mostly up to 46.1 µM. A digest of the protocol:
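Following 48 hr compound incubation (37 C, 5% CO2), MCF 10A cells receive Hoechst for 40 min at 37 C. Nuclei are then scanned (excitation 405 nm, emission 500-530 nm) for total fluorescence intensity.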

Test [17] can be described thus: Counterscreen for APE1 Inhibitors: Fluorescent Dye Displacement Validation Assay (AID 1707).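 Further: plate controls were ThO with dsDNA and no compound for no effect and ThO without dsDNA for full effect.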 The following applies: fluorescent dye displacement from DNA; series mostly up to 57.1 µM. A digest of the protocol: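 Loss of Thiazole Orange fluorescence marks promiscuous DNA binders. The dye (250 nM) is mixed with 50 nM abasic-site dsDNA in pH7.5 Tris buffer containing MgCl2, then compounds are added and emission is read once.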

Test [18] can be described thus: qHTS Assay for Modulators of Human Peripheral Myelin Protein 22 (PMP22) Expression/Activity (AID 1967; active means well fitted curve in the direction sought with a large enough effect in the signal ratio; the % refers to the signal ratio;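 further: 0% = untreated cells and 100% end not stated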). The following applies: Cell-based PMP22 reporter, dual-color luciferase ratio, 0% = compound-free control cells, mouse Pmp22 promoter in mouse Schwann cells; series mostly up to 115 µM. A digest of the protocol: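 Engineered MSC80 cells, Pmp22-promoter green and EF-alpha red luciferase reporters; 24h compound treatment at 37 °C. Concentration-response fits on green, red and ratio signals, each overlap-corrected, with %Activity normalized to untreated wells.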

Test [19] is described as follows: Cytometry Cell-Based qHTS for Inhibitors of the mTORC1 Signaling Pathway in MEF cells (AID 2668).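 Further: Tsc2-/- p53-/- mouse embryonic fibroblasts stably re-expressing wild-type Tsc2; percent cells positive for phospho-rpS6 Ser235/236 relative to propidium iodide stain; plate controls were DMSO wells for no effect and 7.5 nM rapamycin control wells for full effect.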 The following applies: mTORC1 pathway readout; series mostly up to 38.3 µM. Put shortly:
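In MEFs grown in DMEM + 10% FBS, a 24 hrs compound exposure preceded imaging of phospho-rpS6 Ser235/236 by laser-scanning cytometry.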

Setting [20] is: measured here: cell count channel max response.
The mark [21] stands for this setting: measured here: lipid channel max response.

“And” between values parts separate entries of the source, which are not always exact repeats. Equal values may be shown once. Inconclusive results are not listed. The source made the active and inactive calls. Unless noted, the call rests on the fitted dose curve; in most records, active means well fitted curve in the direction sought with a large enough effect; inconclusive means small, poorly fitted or top-dose-only effect, or another doubt; inactive means no such curve, though single readings can be large; an effect the other way counts as inactive or inconclusive.

Chain of ATP-dependent DNA helicase Q1 (Homo sapiens) (P46063 whole entry, looked up): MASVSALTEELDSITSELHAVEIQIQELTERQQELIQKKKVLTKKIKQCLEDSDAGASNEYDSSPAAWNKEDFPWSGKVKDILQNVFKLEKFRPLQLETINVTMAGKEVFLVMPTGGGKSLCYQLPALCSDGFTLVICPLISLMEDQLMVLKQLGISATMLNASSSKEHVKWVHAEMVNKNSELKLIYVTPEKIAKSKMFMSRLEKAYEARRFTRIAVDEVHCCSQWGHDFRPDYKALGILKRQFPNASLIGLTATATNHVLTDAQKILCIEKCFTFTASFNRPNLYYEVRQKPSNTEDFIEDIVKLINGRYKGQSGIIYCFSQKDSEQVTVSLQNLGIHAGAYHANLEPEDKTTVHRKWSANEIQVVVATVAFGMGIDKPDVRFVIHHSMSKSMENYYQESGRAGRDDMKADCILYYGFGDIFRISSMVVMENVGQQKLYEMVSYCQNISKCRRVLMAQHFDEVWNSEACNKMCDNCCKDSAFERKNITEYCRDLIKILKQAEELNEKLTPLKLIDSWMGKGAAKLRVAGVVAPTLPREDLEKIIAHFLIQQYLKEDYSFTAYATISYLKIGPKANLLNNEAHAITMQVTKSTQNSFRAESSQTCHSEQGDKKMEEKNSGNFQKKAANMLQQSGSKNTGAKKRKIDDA
Chain of DNA repair nuclease/redox regulator APEX1 (Homo sapiens) (P27695 whole entry, looked up): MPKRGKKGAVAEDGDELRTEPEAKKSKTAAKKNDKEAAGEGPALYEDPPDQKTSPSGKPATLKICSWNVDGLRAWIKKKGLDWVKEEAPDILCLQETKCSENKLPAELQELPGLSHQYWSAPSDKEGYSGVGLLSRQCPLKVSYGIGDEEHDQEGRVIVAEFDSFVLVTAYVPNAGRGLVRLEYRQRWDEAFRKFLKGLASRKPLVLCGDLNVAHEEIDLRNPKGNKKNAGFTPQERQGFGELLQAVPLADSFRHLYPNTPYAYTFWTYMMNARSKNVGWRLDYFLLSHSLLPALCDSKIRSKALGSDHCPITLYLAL
Chain of RecQ-like DNA helicase BLM (Homo sapiens) (P54132 whole entry, looked up): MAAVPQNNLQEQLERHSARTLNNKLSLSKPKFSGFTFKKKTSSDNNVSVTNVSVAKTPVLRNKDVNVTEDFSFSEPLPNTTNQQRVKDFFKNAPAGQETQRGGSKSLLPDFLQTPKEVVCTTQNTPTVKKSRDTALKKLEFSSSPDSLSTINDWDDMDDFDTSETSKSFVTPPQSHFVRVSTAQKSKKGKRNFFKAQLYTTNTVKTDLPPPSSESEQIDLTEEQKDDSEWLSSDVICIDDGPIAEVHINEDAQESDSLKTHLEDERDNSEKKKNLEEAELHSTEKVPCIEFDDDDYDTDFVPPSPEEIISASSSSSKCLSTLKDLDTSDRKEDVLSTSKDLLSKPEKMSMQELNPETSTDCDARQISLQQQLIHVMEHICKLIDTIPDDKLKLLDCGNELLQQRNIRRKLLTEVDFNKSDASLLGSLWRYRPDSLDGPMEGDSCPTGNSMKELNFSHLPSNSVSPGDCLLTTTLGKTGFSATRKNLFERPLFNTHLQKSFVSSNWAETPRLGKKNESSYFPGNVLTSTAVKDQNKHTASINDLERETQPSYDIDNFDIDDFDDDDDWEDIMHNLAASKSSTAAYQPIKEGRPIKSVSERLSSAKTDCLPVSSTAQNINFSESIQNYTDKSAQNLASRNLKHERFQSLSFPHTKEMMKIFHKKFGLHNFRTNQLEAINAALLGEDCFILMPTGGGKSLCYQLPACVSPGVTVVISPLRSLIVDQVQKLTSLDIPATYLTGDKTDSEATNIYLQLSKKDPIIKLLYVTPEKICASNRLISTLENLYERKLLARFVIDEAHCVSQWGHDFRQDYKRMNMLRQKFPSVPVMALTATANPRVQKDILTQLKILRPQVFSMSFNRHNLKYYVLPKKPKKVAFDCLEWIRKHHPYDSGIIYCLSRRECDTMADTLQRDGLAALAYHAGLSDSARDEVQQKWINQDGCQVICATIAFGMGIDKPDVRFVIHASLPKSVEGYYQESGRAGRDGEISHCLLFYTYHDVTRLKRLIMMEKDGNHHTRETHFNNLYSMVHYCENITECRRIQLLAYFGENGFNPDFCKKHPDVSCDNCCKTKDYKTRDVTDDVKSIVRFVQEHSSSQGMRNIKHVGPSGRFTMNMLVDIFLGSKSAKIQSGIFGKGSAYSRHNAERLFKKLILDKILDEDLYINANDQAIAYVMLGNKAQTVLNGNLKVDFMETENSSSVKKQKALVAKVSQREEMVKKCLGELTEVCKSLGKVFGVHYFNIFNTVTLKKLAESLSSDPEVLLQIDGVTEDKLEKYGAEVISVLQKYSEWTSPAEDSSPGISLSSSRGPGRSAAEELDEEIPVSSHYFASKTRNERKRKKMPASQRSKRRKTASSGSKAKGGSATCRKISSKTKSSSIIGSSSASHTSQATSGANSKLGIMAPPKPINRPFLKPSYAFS

For the compound `NC(=O)c1cnccn1`, the activity change, negative = inhibition in [1] (at 57.5 µM (top of the series)) was 8.38% (inactive). Also, the max response in [1] (setting [20]) was 10.7%; in test [1] (setting [21]), 23.4%. Also, the outcome in test [2], in [3], in [11], in test [13], in test [14] and in test [15] was inactive. Moreover, the Potency result in test [4], in test [5], in [6], in [7], in test [8] and in test [9] was “inactive” each time. In addition, the Potency result in test [10], in test [12] and in test [16] was “inactive” throughout.

In the case of `CC(C[N+](C)(C)C)OC(N)=O` (stereo unspecified), the activity change, negative = inhibition in [1] (at 57.5 µM (top of the series)) is 0.608% (inactive). Moreover, the values for the max response in [1] (setting [20]) and in test [1] (setting [21]) were -11.2% and -6.21%, respectively. Besides, the compound was classed as inactive in test [2], in test [3], in [11], in test [13], in test [14] and in test [15]. Further, the Potency result in [4], in test [5], in test [6], in test [7], in test [8] and in test [10] was “inactive” each time. In addition, the Potency entry in test [12] and in test [16] was “inactive” in each case.

With `CCCCNc1cc(C(=O)O)cc(S(N)(=O)=O)c1Oc1ccccc1`, the activity change, negative = inhibition in test [1] (at 25.7 µM (top of the series)) was 0.496% (inactive); in test [1] (at 57.5 µM (top of the series)) it was 9.35% (inactive) and 0.368% (inactive). Moreover, the max response was 0.765% and 10.7% and -18.8% in [1] (setting [20]); -1.29% and 24.4% and -13.7% in test [1] (setting [21]). Also, the compound was called inactive in test [2], in test [17], in [3], in [18], in test [11] and in test [13]. Moreover, the result in test [14] and in test [15] was inactive. Moreover, the Potency entry in test [4], in [5], in [6], in test [7], in test [8] and in test [9] was “inactive” in each case. The Potency entry in [10] and in test [16] was “inactive” in each case.

Regarding `N[C@@H]1CONC1=O`, the activity change, negative = inhibition in test [1] (at 25.7 µM (top of the series)) was -1.13% (inactive) and 2.32% (inactive); in test [1] (at 57.5 µM (top of the series)), 0.855% (inactive). Besides, the max response in test [1] (setting [20]) was -10.2% and -6.54% and 0.81%; in test [1] (setting [21]), -10.7% and -4.08% and 1.58%. The outcome in [2], in test [3], in [18], in test [11], in test [13] and in test [14] was inactive. Also, the call in test [15] and in test [19] was inactive. For the same compound, the Potency result in [4], in test [5], in test [6], in test [7], in test [8] and in test [10] was “inactive” each time. The Potency result in test [16] is “inactive”.

As to `Clc1cccc(Cl)c1NC1=NCCN1`, the activity change, negative = inhibition in test [1] (at 25.7 µM (top of the series)) is -3.52% (inactive); in test [1] (at 57.5 µM (top of the series)), 4.4% (inactive) and 1.2% (inactive). In addition, the max response in test [1] (setting [20]) was 3.68% and -5.77% and -17.1%; in test [1] (setting [21]), -1.31% and -6% and -15.4%. Besides, the call in test [2], in test [3], in test [11], in test [13], in [14] and in test [15] was inactive. Besides, in test [19], the result was inactive. The Potency result in test [4], in [6], in test [7], in test [8], in test [10] and in [16] was “inactive” throughout.

For the origin of these results see PubChem BioAssay (NCATS).
